Results filed as inconclusive are left out. A call without a number means that no potency is given here. The source made the active and inactive calls. Calls come from the whole dose curve; as a rule, active = well fitted curve in the direction sought with a large enough effect; inconclusive = small, poorly fitted or top-dose-only effect, or another doubt; inactive = no such curve, though single readings can be large; an effect the other way counts as inactive or inconclusive. *1 amine or outer side, *2 acyl side, *3 side chain or, on linkers, in order; H or OH if unused. Where a SMILES comes first, the peptide text is derived from it. Bridges are numbered along the chain shown (N, C = ends). [ ]: non-standard residue; d: D form. The star is where a group is joined. pTerphenylCO(4''-OnC5H11) = CCCCCOc1ccc(-c2ccc(-c3ccc(C(=O)*)cc3)cc2)cc1; Orn(4R-OH,5R-OH) = O=C([C@H](C[C@@H](O)[C@@H](O)N[*:3])N[*:1])[*:2]; hTyr(3S-OH,4S-OH) = N[C@H](C(=O)O)[C@H](O)[C@@H](O)c1ccc(O)cc1; Pro(3S-OH,4S-Me) = C[C@H]1CN[C@H](C(=O)O)[C@H]1O; Hyp = O=C(O)[C@@H]1C[C@@H](O)CN1
Assays:
[1] = P-glycoprotein substrates identified in KB-3-1 adenocarcinoma cell line, qHTS therapeutic library screen (AID 1346986); note: nearly all actives have a fitted effect of over 60% in size;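 note: potency is for cytotoxicity meaning loss of cell viability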
Summary of the method: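 Viability read by CellTiter-Glo after 72 h compound exposure in dose-response of KB-3-1 and KB-8-5-11 (P-gp-high) cells. Hits needed AC50 < 10 uM, >50% maximum response and curve class -1.1 to -2.4. Cherry-picks retested ± tariquidar, including pcDNA/MDR-19 HEK-293 pair.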

[2] = P-glycoprotein substrates identified in KB-8-5-11 adenocarcinoma cell line, qHTS therapeutic library screen (AID 1346987); note: nearly all actives have a fitted effect of over 65% in size
Summary of the method: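 Luminescence from CellTiter-Glo, read 5 min after addition, quantified survival of KB-8-5-11 (P-gp-overexpressing) cells exposed to compounds for 72 h. AC50 was derived from concentration-response curves.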

[3] = system: Zika virus NS2B-NS3 protease (linked construct); experiment: Confirmatory screen NINDS AMC qHTS for Zika virus inhibitors (AID 1347152); note: nearly all actives have a fitted effect of over 70% in size
Summary of the method: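 Enzyme (1 nM, linked construct) was preincubated with compound for 15 minutes at room temperature in 10 mM Tris-HCl pH 8.0 with 0.01% Tween 20. Bz-Nle-Lys-Arg-Arg-AMC was then added to 10 microM, and AMC fluorescence was recorded immediately and after 15 minutes.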
Potency is the fitted concentration of half-maximal effect.

CC(=O)C=C=C1C(C)(C)CC(O)CC1(C)O[C@@H]1O[C@H](CO[C@H]2OC[C@](O)(CO)[C@H]2O)[C@@H](O)[C@H](O)[C@H]1O (some centres not stated)
Potency [1]: inactive | Potency [2]: inactive

O=C(Nc1ccccc1C(=O)Nc1ccc(CCO)cc1)c1ccc([N+](=O)[O-])cc1
Potency [1]: inactive | Potency [2]: inactive

C=C1C(=O)O[C@@H]2C[C@]3(C)[C@@H](CCC(C)O)[C@@H]3C[C@H]12 (some centres not stated)
Potency [1]: inactive | Potency [2]: inactive

CN1CCN(c2ccc(-c3cccc(CN4CCOCC4)c3)cc2NC(=O)c2c[nH]c(=O)cc2C(F)(F)F)CC1
Potency [1]: inactive | Potency [2]: inactive

C=C1[C@H]2CC[C@H](C(=O)O)[C@@]23CC[C@H](C3)C1(C)C
Potency [1]: inactive | Potency [2]: inactive

C=C1C(=O)O[C@@H]2/C=C(\CO)CC/C=C(\CO)[C@H](OC(C)=O)C(OC(=O)C(C)CC)C12 (some centres not stated)
Potency [1]: inactive | Potency [2]: inactive

C=C1C(=O)OC2/C=C(\CO)CC/C=C(\C=O)C(OC)C(OC(=O)C(C)CC)C12 (configuration not stated)
Potency [1]: inactive | Potency [2]: inactive

CC1OC2OC(=O)C3(C)CC4C5(CO5)C5=CC(=O)OC(C)(C)C5=CC(=O)C4(C)C(C1=O)C23 (configuration not stated)
Potency [1]: inactive | Potency [2]: inactive

CCCCCOc1ccc(-c2ccc(-c3ccc(C(=O)N[C@H]4C[C@@H](O)[C@@H](O)NC(=O)[C@@H]5[C@@H](O)[C@@H](C)CN5C(=O)[C@H]([C@@H](C)O)NC(=O)[C@H]([C@H](O)[C@@H](O)c5ccc(O)cc5)NC(=O)[C@@H]5C[C@@H](O)CN5C(=O)[C@H]([C@@H](C)O)NC4=O)cc3)cc2)cc1 ({pTerphenylCO(4''-OnC5H11)}-[Orn(4R-OH,5R-OH)]T[Hyp][hTyr(3S-OH,4S-OH)]T[Pro(3S-OH,4S-Me)]; lactam 1-C)
Potency [1]: inactive | Potency [2]: inactive

C=C1C(OC2OC(CO)C(O)C(O)C2O)CC2C(C)(C)C(O)CCC2(C)C1CC/C(C)=C\COC(=O)CC(=O)O (configuration not stated)
Potency [1]: inactive | Potency [2]: inactive

CN(C)c1ccc(NC(=O)NS(=O)(=O)c2ccc(Cl)cc2)cc1
Potency [1]: inactive | Potency [2]: inactive

CNc1nc(Nc2ccc(C(=O)N3CCOCC3)cc2OC)nc2[nH]cc(Cl)c12
Potency [1]: 7.31 µM (active) | Potency [2]: 5.8 µM (active)

NC(=O)c1ccccc1Nc1ccnc(Nc2cccc(O)c2)n1
Potency [1]: 1.3 µM (active) | Potency [2]: 8.2 µM (active)

Cc1c(F)ccc(C(=O)Nc2cc([N+](=O)[O-])ccc2N2CCN(C)CC2)c1Cl
Potency [1]: inactive | Potency [2]: inactive

N#Cc1ccnc(Nc2cc(C3CCN(C4COC4)CC3)cc(N3CCC(F)(F)C3)n2)c1
Potency [1]: 6.51 µM (active) | Potency [2]: 16.4 µM (active)

C=CCCN1CCC2(CC1)CN(C(=O)c1c(F)cccc1F)c1ccc(Cl)cc12
Potency [1]: inactive | Potency [2]: inactive

CC[C@@H](C)Nc1cc(C(=O)NC2CC3CCC(C2)N3c2ccc(C(=O)C3CC3)cn2)c(C)cc1C(N)=O (some centres not stated)
Potency [2]: 0.13 µM (active)

CC(=O)c1c(C)cc2cccc(O)c2c1O[C@@H]1O[C@H](CO)[C@@H](O)[C@H](O)[C@H]1O
Potency [1]: inactive | Potency [2]: inactive

CC1(C)C2CC[C@]3(C)[C@H](C(=O)C=C4[C@@H]5C[C@@](C)(C(=O)O)CC[C@]5(C)CC[C@]43C)[C@@]2(C)CC[C@@H]1O[C@H]1O[C@H](C(=O)O)[C@@H](O)[C@H](O)[C@H]1O[C@@H]1O[C@H](C(=O)O)[C@@H](O)[C@H](O)[C@H]1O (some centres not stated)
Potency [2]: inactive

Cn1ncc(Cl)c1-c1cc(C(=O)N[C@H](CN)Cc2ccc(F)c(F)c2)oc1Cl
Potency [1]: 11.6 µM (active) | Potency [2]: 16.4 µM (active)

O=C(CSc1nc2ccccc2c(=O)n1-c1ccccc1)Nc1ccc2c(c1)CCC2
Potency [1]: inactive | Potency [2]: inactive

CCN(CC)C(=O)C(c1ccccc1)N1CCN(c2ccc(NC(=O)c3ccccc3-c3cccnc3)cc2F)CC1 (configuration not stated)
Potency [1]: inactive | Potency [2]: inactive

CCNC(=O)C#Cc1ccc2c(C(=Nc3ccc(CN(C)C)cc3)c3ccccc3)c(O)[nH]c2c1
Potency [1]: 0.0517 µM (active) | Potency [2]: 0.651 µM (active)

COc1cc(/C=C2\CC[C@H]3COC[C@@H](c4cc(F)c(F)c(F)c4)N3C2=O)ccc1-n1cnc(C)c1
Potency [1]: inactive | Potency [2]: inactive

Cc1cn2cc(C(=O)N(C)CCO)cc(NC3CCOc4cccc(C)c43)c2n1 (configuration not stated)
Potency [1]: inactive | Potency [2]: inactive

C=C1CC[C@@H](O)[C@]2(C)CC[C@H]3C(=C)C(=O)O[C@@H]3[C@@H]12
Potency [1]: inactive | Potency [2]: inactive

CC(C)(C)Sc1c(CC(C)(C)C(=O)O)n(Cc2ccc(Cl)cc2)c2ccc(OCc3ccc4ccccc4n3)cc12
Potency [1]: inactive | Potency [3]: 31.2 µM (active)

— PubChem BioAssay (NCATS)
